In the supplement of paper PMC3334620:
The full ranking holds about 33,000 sequences; the median of “E-score (-0.5 to 0.5)” is about -0.021, and the highest 2% start at about 0.32. Only a selection was taken, and the highest values are over-represented in it overall.

What follows are sequences tested against T1, Zap1 (UniProt P47043) (assay: PBM E-score (8-mer binding enrichment) (E-score (-0.5 to 0.5)); higher = stronger / more preferred TF binding). Settings: protein concentration: 200 nM; construct: GST-full length.
T1 sequence: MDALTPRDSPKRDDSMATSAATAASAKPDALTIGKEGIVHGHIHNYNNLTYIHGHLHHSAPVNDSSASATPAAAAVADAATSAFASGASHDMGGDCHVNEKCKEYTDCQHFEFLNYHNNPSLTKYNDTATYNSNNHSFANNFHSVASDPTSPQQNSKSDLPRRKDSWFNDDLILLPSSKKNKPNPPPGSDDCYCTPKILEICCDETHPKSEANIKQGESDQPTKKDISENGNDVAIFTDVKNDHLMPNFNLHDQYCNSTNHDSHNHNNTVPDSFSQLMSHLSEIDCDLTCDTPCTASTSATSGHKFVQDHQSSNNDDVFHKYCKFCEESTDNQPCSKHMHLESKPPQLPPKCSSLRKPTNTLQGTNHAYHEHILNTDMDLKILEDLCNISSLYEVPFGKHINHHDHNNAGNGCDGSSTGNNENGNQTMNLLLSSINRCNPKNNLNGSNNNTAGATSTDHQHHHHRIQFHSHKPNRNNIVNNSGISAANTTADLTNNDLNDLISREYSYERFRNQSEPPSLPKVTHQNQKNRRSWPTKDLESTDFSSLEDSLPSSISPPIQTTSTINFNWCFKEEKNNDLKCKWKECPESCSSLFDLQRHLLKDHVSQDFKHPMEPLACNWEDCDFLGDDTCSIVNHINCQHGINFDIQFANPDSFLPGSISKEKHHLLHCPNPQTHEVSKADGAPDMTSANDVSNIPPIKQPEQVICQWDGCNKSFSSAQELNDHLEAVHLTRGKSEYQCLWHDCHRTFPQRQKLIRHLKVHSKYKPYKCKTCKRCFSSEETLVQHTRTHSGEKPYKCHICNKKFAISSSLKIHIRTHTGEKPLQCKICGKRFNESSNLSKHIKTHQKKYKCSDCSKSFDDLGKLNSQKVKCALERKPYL
Outline: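 Universal all-10-mer Agilent arrays, fresh or stripped once, were converted to double-stranded form by primer extension. GST-tagged yeast transcription factors from PURExpress in vitro transcription/translation, full-length or DNA-binding domain only, were applied at about 100-200 nM and detected with fluorescent anti-GST. After masliner normalisation, the Universal PBM Analysis Suite scored each ungapped eight-base word together with its reverse complement by E-score.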

Sequence	PBM E-score
ACCTATAT	0.356
AACCTCGT	0.322
AGACCCTC	0.092
CCGACCTC	-0.0902
TCCCTTCA	-0.0499
ACCGTTAA	0.256
ATGGTTAG	0.316
CCATGACC	0.416
CAGGTTCC	0.0995
CATCAATA	0.0615
ACCCCCAC	-0.286
CGACGCTC	0.0879
AAGGTTGC	0.343
CCGGTAAC	0.316
AACAACCA	0.319
CGCCACTA	-0.111
CGTTAAAA	0.0117
CCAGGGCG	-0.178
GGTAACCA	0.461
AGTGGTCA	0.197
GCCCTAAC	0.111
AACTTGCT	-0.17
GGAACCCA	0.171
AGCAGCCG	0.0213
AGGGGCAG	-0.186
AAAGTGTG	0.071

Sequence	PBM E-score
TCTGAGAA	-0.0814
CCTAGCAA	0.0808
GGTTAAGA	0.364
CATGGTGA	0.0149
CATGCTGG	-0.0654
ACACTTCT	-0.0698
AGGGTGTC	0.304
GGAACAAA	0.111
CCGGGTCA	0.316
AATAACGT	0.0381
CGCCCTAA	-0.126
GCGGGTAC	0.256
CGTTAACA	0.00812
TACCGATA	0.102
ACAATGCA	0.0982
AAGGGTCT	0.136
GGTCATAC	0.313
ATTAACGG	0.0866
GGTAGTTA	0.339
CAGTTAAG	0.0515
GACCCACC	0.245
TAGTTACA	0.158
ACTCTTGC	0.0703
GACGGGTA	0.0159
AGGCTTTG	-0.027
AACGGTCG	0.114

Sequence	PBM E-score
GTTGGTTA	0.316
AACCTCGC	0.295
AAACCCCA	0.261
AGTTAAGA	0.00562
ATAGTTGG	-0.0799
CAGGTTAG	0.212
GATAACTA	0.231
ATTTAACC	0.418
ATCTCGTA	-0.0363
AGGTTAGC	0.23
AAGGTACG	0.0328
ACAACCGA	0.234
TCGTTACA	-0.024
CGGAACCC	0.326
AATGTTAA	-0.132
CGACAGCG	-0.154
CGGGTTTC	0.289
AACCTCTA	0.351
CATGGTTC	0.132
CGTGGTCA	0.195
AGATAACG	0.0406
AGTCACGA	0.0207
CCGTAACA	0.0988
AAACCTTG	0.0789
GCATAACC	0.414
ACACCCTC	0.312

Sequence	PBM E-score
GCCCTGCA	-0.195
ACCTTTGG	0.236
GACTTGCA	-0.0829
AGTCGCGA	0.113
AATAACGA	-0.036
CTCAGCAG	-0.129
AGTACCAT	0.127
GCCCCTTA	-0.0926
CAGGGTCG	0.275
GATAACGA	0.00419
AGGGTAAA	0.235
TACGAATA	0.197
GCATACCA	-0.0787
ACCCTGCG	0.422
ATGGTCAC	0.312
GTGGATGA	0.014
TACACAGA	0.0113
ATCTTTAA	0.206
CGTTGCGA	-0.126
CCCTACAA	0.33
AAAAGGGA	-0.0112
CACCCAAA	0.255
ATGGTTCA	0.119
GAAGGTGA	0.116
AGTGTCGA	0.127
AAGGTCAG	0.32

Sequence	PBM E-score
ATGGGTAG	0.238
AACCCACC	0.343
CACCGCGA	0.0268
GAGTTTAA	0.121
CTTACAAA	0.0824
ACCTATAA	0.188
CACCCTCG	0.234
GCTTCCGA	-0.0201
AAGGTCCC	0.152
ATCTGCTG	-0.184
ACCTCTCA	0.344
GGTAATAA	0.338
GACTACCC	0.301
AAAACCGA	0.0886
CAGTTACC	0.208
AGGTCACT	0.25
CCAGGGAC	-0.163
AACCAGAT	0.142
ACCCCTAC	0.293
AACGGTTA	0.397
ACGTCGTA	-0.287
ACCCTCGA	0.143
ACGTACCA	-0.0952
CGTCACAA	-0.0229
GACAACCA	0.252
AGGGTCGG	0.126

Sequence	PBM E-score
CTATGATA	0.00378
AGAGGTCG	0.304
ACCTTAAA	0.247
ACATACCC	0.347
ACGGTACG	0.0714
CACCACCC	0.186
CCCTTGAG	0.33
CAGGTACC	0.415
CTTTAACC	0.405
CCCTTATA	0.15
GGTATCAC	0.0481
GAATGGTA	0.202
GAGGGCAA	-0.0412
AGTGTACC	0.0741
ACGTAAGC	-0.186
CCAACTGC	-0.165
CCCCCCAA	-0.371
ATACCTCG	0.338
ACAACCTA	0.232
CTTGGTTA	0.334
GGAGGTTA	0.36
GGTTGTAA	0.278
CTGTTACC	0.248
AACCTGAA	0.144
ATACTCTC	-0.15
AGGGGGTA	0.0442

Sequence	PBM E-score
CCAGGGTC	0.19
AATGACCA	0.334
AACCACTA	0.369
GAAGCCCC	-0.272
AAATCTTG	0.0159
ATCGAATG	-0.106
AGAAGTAC	-0.115
TAACCAAA	0.386
CGGTACCA	0.303
CCGGACCG	-0.129
AGGGTTGC	0.46
TACCTCTA	0.347
ACCGCACT	0.109
ACCCCTGG	0.289
CATTAACC	0.379
ACGCAAAA	-0.024
AACCTCAA	0.263
ACGTTACG	0.0601
CCCATAAA	0.161
CGCTTAGC	-0.239
